Results: PubChem BioAssay
Results filed as inconclusive are left out. Activity calls are given as the source filed them. Unless noted, no cut-off is given here; in the data, nearly all actives have IC50 up to about 30 µM.

test: SU-DIPG-VI glioma cell viability, MIPE4.0 library, CellTiter-Glo luminescence, qHTS (AID 1347066; cut-off not given, nearly all actives have AC50 up to about 30 µM;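 note: cells exposed to compound for 48 hours before readout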); settings: CellTiter-Glo ATP luminescence

For Cc1cc(/C=c2/sc3nc4ccccc4n3c2=O)c(C)n1-c1ccccc1, which outcome is on record?
Its outcome is “inactive”.

For CN(C)CCOc1cc(-c2cn[nH]c2)ccc1NC(=O)C1COc2ccccc2O1 (configuration not stated), which outcome is on record?
Its outcome is “inactive”.

For CCc1cc(/C(C)=N/OCc2ccc(C3CCCCC3)c(C(F)(F)F)c2)ccc1CN1CC(C(=O)O)C1, which outcome is on record?
Its outcome is “inactive”.

Which outcome does the source give for CN1CCC(COc2cnc(-c3cccc(Cn4nc(-c5cccc(C#N)c5)ccc4=O)c3)nc2)CC1 here?
Its outcome is “inactive”.

test: JHH-DIPG-1 glioma cell viability, MIPE5.0 library, CellTiter-Glo luminescence, qHTS (AID 1347067; cut-off not given, nearly all actives have AC50 up to about 26 µM;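 note: cells exposed to compound for 48 hours before readout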); settings: JHH-DIPG-1 glioma viability, CellTiter-Glo ATP luminescence

Which AC50 does the source give for COC(=O)/C=C/C(=O)N(O)CCCCNCc1ccc(COC(=O)Nc2cccc3ccccc23)cc1 here?
The AC50 was 18.6 µM (active).

Which AC50 does the source give for Cc1nn(Cc2ccccc2Cl)c(C)c1CN(C)CC(O)COc1ccc(Cl)cc1 (configuration not stated) here?
Its AC50 is 23.5 µM (active).

For CC(C)[C@@H](CS(=O)(=O)C(C)C)N1C(=O)[C@@](C)(CC(=O)O)C[C@H](c2cccc(Cl)c2)[C@H]1c1ccc(Cl)cc1, which AC50 is on record?
The AC50 was 23.5 µM (active).

For Cc1cc(/C=c2/sc3nc4ccccc4n3c2=O)c(C)n1-c1ccccc1, which outcome is on record?
Its outcome is “inactive”.

For COc1ccc2nc3n[nH]c(C)c3c(NCCOCCO)c2c1, which outcome is on record?
Its outcome is “inactive”.

With Cc1ccc(NS(=O)(=O)c2ccc3c(c2)C2C=CCC2C(c2ccc(C(=O)O)cc2)N3)cc1C (configuration not stated) as the molecule, how does the outcome read?
The outcome was “inactive”.

For CSC[C@H]1CN(Cc2c[nH]c3c(N)ncnc23)C[C@@H]1O, which outcome is on record?
Its outcome is “inactive”.

For Cn1cc(-c2cc(Oc3cc(F)c(NC(=O)C4(C(=O)Nc5ccccc5)CC4)cc3F)ccn2)cn1, which AC50 is on record?
The AC50 was 18.6 µM (active).

With CN1CCN(c2nc(C3=C(c4c[nH]c5ccccc45)C(=O)NC3=O)c3ccccc3n2)CC1 as the molecule, how does the outcome read?
The outcome was “inactive”.

Which AC50 does the source give for CN1CCC(COc2cnc(-c3cccc(Cn4nc(-c5cccc(C#N)c5)ccc4=O)c3)nc2)CC1 here?
Its AC50 is 29.5 µM (active).

With O=C1CSC(=O)N1C(CCc1ccncc1)COc1ccc(-c2cccc([N+](=O)[O-])c2)cc1 (configuration not stated) as the molecule, how does the AC50 read?
The AC50 was 18.6 µM (active).

For O=c1c(-n2ccnn2)c[nH]n1-c1cc(N2CCOCC2)ncn1, which outcome is on record?
The outcome was “inactive”.

With FC(F)(F)c1ccc(CNc2ccc(Cc3c[nH]c4ncc(Cl)cc34)cn2)cn1 as the molecule, how does the outcome read?
The outcome was “inactive”.

test: SU-DIPG-XXV glioma cell viability, MIPE5.0 library, qHTS (AID 1347068); settings: not given

For O=C(Nc1cnccc1Cl)N1CCN(Cc2ccc3c(c2)OC(F)(F)O3)CC1, which outcome is on record?
Its outcome is “inactive”.

For Cc1cc(/C=c2/sc3nc4ccccc4n3c2=O)c(C)n1-c1ccccc1, which outcome is on record?
The outcome was “inactive”.

Which outcome does the source give for Nc1ncnc2c1c(COc1cccc(Cl)c1)nn2C1CCOCC1 here?
Its outcome is “inactive”.

For Cc1ccc(NS(=O)(=O)c2ccc3c(c2)C2C=CCC2C(c2ccc(C(=O)O)cc2)N3)cc1C (configuration not stated), which outcome is on record?
The outcome was “inactive”.

With CSC[C@H]1CN(Cc2c[nH]c3c(N)ncnc23)C[C@@H]1O as the molecule, how does the outcome read?
Its outcome is “inactive”.

With Cc1nn(C)c2c1C(c1ccc(C(F)(F)F)cc1)C(C#N)=C(N)O2 (configuration not stated) as the molecule, how does the outcome read?
Its outcome is “inactive”.

For O=c1[nH]c([C@@H]2CCCN2)nc2c1oc1ccc(Cl)cc12, which outcome is on record?
Its outcome is “inactive”.

With OCCOc1ccc(/C(=C(/CCCl)c2ccccc2)c2ccccc2)cc1 as the molecule, how does the outcome read?
The outcome was “inactive”.

For CN1CCN(c2nc(C3=C(c4c[nH]c5ccccc45)C(=O)NC3=O)c3ccccc3n2)CC1, which outcome is on record?
The outcome was “inactive”.

With CCc1cc(Nc2nccc(-c3c(-c4ccc(OC)c(C(=O)Nc5c(F)cccc5F)c4)nc4ccccn34)n2)c(OC)cc1N1CCC(N2CCN(S(C)(=O)=O)CC2)CC1 as the molecule, how does the outcome read?
Its outcome is “inactive”.

For C[C@@H](Nc1ncnc2[nH]c(-c3ccc(O)cc3)cc12)c1ccccc1, which outcome is on record?
The outcome was “inactive”.

With Nc1nc(-c2nn(Cc3ccccc3F)c3ncccc23)ncc1C1CC1 as the molecule, how does the outcome read?
The outcome was “inactive”.

Which outcome does the source give for COc1cc2ncnc(Nc3cccc(Cl)c3F)c2cc1OC(=O)N1CCN(C)C[C@H]1C here?
The outcome was “inactive”.

With Cc1cc(C)c2c(c1)[C@@H](N(Cc1cc(C(F)(F)F)cc(C(F)(F)F)c1)c1nnn(C)n1)CCCN2CC1CCC(C(=O)O)CC1 (some centres not stated) as the molecule, how does the outcome read?
Its outcome is “inactive”.

With FC(F)(F)c1ccc(CNc2ccc(Cc3c[nH]c4ncc(Cl)cc34)cn2)cn1 as the molecule, how does the outcome read?
Its outcome is “inactive”.
